In PubChem BioAssay (Tox21):
Results filed as inconclusive are left out. The source made the active and inactive calls. The call rests on the fitted dose curve.

Assay: qHTS assay for small molecule disruptors of the mitochondrial membrane potential - cell viability (AID 720634);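 further: human HepG2 liver cancer cells; nearly all actives have a fitted effect of over 20% in size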
Details: HepG2 viability, ATP luminescence (CellTiter-Glo), 1 h; series mostly up to 83.2 µM
Text: U.S. Tox21 Program National Center for Advancing Translational Sciences [NCATS] NIH Chemical Genomics Center [NCGC] U.S. Environmental Protection Agency [EPA] National Institutes of Environmental Health Sciences [NIEHS] National Toxicology Program [NTP] U.S. Food and Drug Administration [FDA] Tox21 Assay Overview: Mitochondrial membrane potential (MMP), one of the parameters for mitochondrial function, is generated by mitochondrial electron transport chain that creates an electrochemical gradient by a series of redox reactions. This gradient drives the synthesis of ATP, a crucial molecule for various cellular processes. Measuring MMP in living cells is commonly used to assess the effect of chemicals on mitochondrial function; decreases in MMP can be detected using lipophilic cationic fluorescent dyes. […] The dye accumulates in the mitochondria of healthy cells as aggregates, with red fluorescence. The mitochondrial potential decreases and the dye could not accumulate in the mitochondria and remains in the cytoplasm in monomers, with green fluorescence. In addition to the mitochondrial potential assay, these cells were also used to test the cytotoxicity by determining the cell viability in the culture based on the quantitation of ATP present. The cytotoxicity was measured in the same assay well of MMP assay.
Tox21 Assay Protocol Summary: 2,000 HepG2 cells in 5 uL/well were dispensed into black, clear-bottom 1536-well plates using a Multidrop Combi (Thermo Scientific) dispenser. The assay plates were incubated for an overnight at 37 C to allow cells to attach to the wells, followed by the transfer of 23 nL compound or DMSO vehicle by a pin tool (Kalypsys). The plates were incubated for 1 hr at 37 C and 5% CO2, followed by the addition of 5 uL of 2X m-MPI dye into each well using Flying Reagent Dispenser (Aurora Discovery) and then CellTiter-Glo reagent was added at 4 uL/well and incubated 30 min at room temperature. Then luminescence intensity was quantified on a ViewLux CCD-based plate reader.

SMILES	outcome
OCCN1CCOCC1	inactive
N#Cc1ccccc1O	inactive
C=CCSSCCC	inactive
CCOCCOCC	inactive
Cc1c(N)cccc1Cl	inactive
C=CCCCCCCCCC(=O)OCCCC	inactive
C=CCN1C[C@H](C(=O)N(CCCN(C)C)C(=O)NCC)C[C@@H]2c3cccc4[nH]cc(c34)C[C@H]21	inactive
COc1ccc(CCO)cc1	inactive
CC(C)Cn1cnc2c1c(=O)n(C)c(=O)n2C	inactive
CCCC(CC)c1ccccc1 (stereo not given)	inactive
O=C=NCC1CCCC(CN=C=O)C1 (stereo not given)	inactive
O=NN(CCCl)C(=O)NC1CCCCC1	inactive
CC(=O)C1C(=O)C=C(C)OC1=O (stereo not given)	inactive
CCCC(=O)OC/C=C(\C)CCC=C(C)C	inactive
CC(=O)c1cc(C)oc1C	inactive
O=C(Cn1ccnc1[N+](=O)[O-])NCc1ccccc1	inactive
CCOC(=O)CC1(C)OCC(C)O1 (stereo not given)	inactive
[O]=[Mo](=[O])=[O]	inactive
COc1cc2c(cc1OC)C(=O)C(CC1CCN(Cc3ccccc3)CC1)C2 (stereo not given)	inactive
CCC(C)OC(C)CC (stereo not given)	inactive

SMILES	outcome
C=C(C)c1cccc(C(C)(C)N=C=O)c1	inactive
O=C(Cl)c1ccccc1[N+](=O)[O-]	inactive
CC(C)CCOC(=O)c1ccccc1	inactive
CC(=O)CCC1=C(C)CCCC1(C)C	inactive
CCCCCCCCCCCCCCC(=O)NC(CO)CCCCCCCCCCCCCC (stereo not given)	inactive
CN(C)C(C)(C)CO	inactive
CCOc1cccc(N)c1	inactive
CC(=O)Nc1ccc(OC(=O)c2ccccc2OC(C)=O)cc1	inactive
CC(C)NCC(O)c1ccc2ccccc2c1 (stereo not given)	inactive
C[C@H]1[C@@H](c2ccccc2)NC(=O)N1C	inactive
CN1C[C@@H]2C[C@H]1CN2c1cc2c(cc1F)c(=O)c(C(=O)O)cn2C1CC1	inactive
CC(=O)C(C)O (stereo not given)	inactive
CN(C)CCOC(=O)C(c1ccccc1)C1(O)CCCC1 (stereo not given)	inactive
NCc1ccc(S(N)(=O)=O)cc1	inactive
CO[Si](CCCn1c(=O)n(CCC[Si](OC)(OC)OC)c(=O)n(CCC[Si](OC)(OC)OC)c1=O)(OC)OC	inactive
CC(=O)CC(=O)Nc1ccc(C)cc1C	inactive
C=C(C)[C@@H]1CC=C(C)C(=O)C1	inactive
CC(=O)CCc1ccc(OC(C)=O)cc1	inactive
Cc1ccc(C(=O)O)cc1[N+](=O)[O-]	inactive
CC1(C)CC(OC(=O)CCCCCCCCC(=O)OC2CC(C)(C)NC(C)(C)C2)CC(C)(C)N1	inactive
